# From PubChem BioAssay
# The source made the active and inactive calls.
# Legend:
# [1] = compounds binding Alexa647 anti-His antibody – biochemical, small-molecule microarray, 635 nm fluorescence, artefact control for SMM control protein annotation, primary screen (AID 1128); conditions: higher = more signal;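 also: score merges feature fluorescence with signal-to-noise for each printed compound spot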
# [2] = tested on: Human papillomavirus type 1a E7 protein (residues 1-88); assay: HPV1a E7 small-molecule binders, primary screen, biochemical, small-molecule microarray, residues 1-88, 635 nm (AID 1129); conditions: small-molecule microarray binding, fluorescence 635 nm; higher = more signal
# [3] = target: Focal adhesion kinase 1 (Homo sapiens) (UniProt Q05397); assay: PTK2 protein binding on printed compound slides – biochemical, small-molecule microarray, 635/667 nm fluorescence, BSA, DTT, primary screen (AID 1130); conditions: 635 nm fluorescence, higher = more signal;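 also: composite of spot emission at 667 nm and signal to noise over triplicate slides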
# [4] = tested on: Fibrinogen (Alexa647-labelled); assay: Alexa647-fibrinogen binding to printed small molecules – biochemical, small-molecule microarray, 635/667 nm fluorescence, artefact control for SMM control-protein annotation, profiling panel (AID 1131); conditions: fibrinogen-A647 binding fluorescence, higher = more signal;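 also: z-score merges 667 nm fluorescence with per-spot signal-to-noise over triplicate slides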
# [5] = target: Follistatin (Homo sapiens) (UniProt P19883); assay: FST protein binding to printed compounds – biochemical, small-molecule microarray, 635/667 nm fluorescence, primary screen (AID 1132); conditions: 635 nm fluorescence, higher = more signal
# [6] = target: Fibroblast growth factor 2 (Homo sapiens) (UniProt P09038); assay: basic fibroblast growth factor binding to printed compounds – biochemical, small-molecule microarray, 635/667 nm fluorescence, primary screen (AID 1133); conditions: FGF2, fluorescence 635/667, higher = more signal
# [7] = JC-1 mitochondrial potential readout, lung cancer cells – cell-based, A549, JC-1 fluorescence, basal, 24 h, 100 nL, profiling panel (AID 1138); conditions: higher = more signal;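 also: A549 lung adenocarcinoma cells under basal conditions with no added stimulus; test concentration not given here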
# Lefty1 = Lefty1 protein binding to printed compounds – biochemical, small-molecule microarray, 635/667 nm fluorescence, primary screen (AID 1139); conditions: fluorescence 635/667, higher = more signal
# [8] = tested on: wheat germ agglutinin (Triticum aestivum), Alexa647-labelled; assay: Alexa647-WGA lectin binding to printed small molecules – biochemical, small-molecule microarray, 635/667 nm fluorescence, artefact control for SMM control-protein annotation, profiling panel (AID 1140); conditions: WGA-A647 binding, 635 nm fluorescence, higher = more signal;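 also: score merges 667 nm feature emission with signal to noise over triplicate slides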
# [9] = target: Luciferin 4-monooxygenase (Photinus pyralis) (UniProt P08659); assay: inhibition of purified Photinus pyralis luciferase – biochemical, luminescence, purified enzyme, 2006 set, primary screen (AID 1141); conditions: purified firefly luciferase, SteadyGlo luminescence, 30 min; higher = more signal, called active from +8 up or from −8 down;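 also: cell-free assay with purified firefly luciferase at 100 ng per well in PBS; test concentration not given here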
# Sequence of Luciferin 4-monooxygenase (Photinus pyralis) (P08659 whole entry, looked up): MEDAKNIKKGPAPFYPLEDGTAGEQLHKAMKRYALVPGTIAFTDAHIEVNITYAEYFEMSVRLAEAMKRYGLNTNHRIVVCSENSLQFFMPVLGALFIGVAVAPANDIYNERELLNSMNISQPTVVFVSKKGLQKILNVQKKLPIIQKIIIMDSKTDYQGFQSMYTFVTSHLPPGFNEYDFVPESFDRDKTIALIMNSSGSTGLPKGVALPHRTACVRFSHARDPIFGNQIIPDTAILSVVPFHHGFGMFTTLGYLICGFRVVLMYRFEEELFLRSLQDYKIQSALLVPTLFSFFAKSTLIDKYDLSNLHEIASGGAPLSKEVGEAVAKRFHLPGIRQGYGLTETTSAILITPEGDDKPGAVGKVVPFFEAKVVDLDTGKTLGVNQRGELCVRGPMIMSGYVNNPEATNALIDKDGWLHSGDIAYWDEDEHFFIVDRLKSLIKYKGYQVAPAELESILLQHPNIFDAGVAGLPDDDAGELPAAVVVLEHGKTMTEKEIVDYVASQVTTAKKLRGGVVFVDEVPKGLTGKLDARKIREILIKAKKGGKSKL
# Sequence of Follistatin (Homo sapiens) (P19883 whole entry, looked up): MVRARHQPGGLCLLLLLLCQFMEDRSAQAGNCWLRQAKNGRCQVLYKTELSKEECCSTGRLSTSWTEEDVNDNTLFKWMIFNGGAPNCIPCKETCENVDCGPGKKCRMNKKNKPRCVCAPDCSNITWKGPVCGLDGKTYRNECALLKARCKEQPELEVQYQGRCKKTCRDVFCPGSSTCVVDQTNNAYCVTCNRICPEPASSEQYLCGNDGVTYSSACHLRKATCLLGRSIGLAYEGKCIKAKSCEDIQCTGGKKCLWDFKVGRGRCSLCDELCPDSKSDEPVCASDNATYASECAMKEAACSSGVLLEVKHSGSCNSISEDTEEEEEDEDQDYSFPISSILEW
# Sequence of Fibroblast growth factor 2 (Homo sapiens) (P09038 whole entry, looked up): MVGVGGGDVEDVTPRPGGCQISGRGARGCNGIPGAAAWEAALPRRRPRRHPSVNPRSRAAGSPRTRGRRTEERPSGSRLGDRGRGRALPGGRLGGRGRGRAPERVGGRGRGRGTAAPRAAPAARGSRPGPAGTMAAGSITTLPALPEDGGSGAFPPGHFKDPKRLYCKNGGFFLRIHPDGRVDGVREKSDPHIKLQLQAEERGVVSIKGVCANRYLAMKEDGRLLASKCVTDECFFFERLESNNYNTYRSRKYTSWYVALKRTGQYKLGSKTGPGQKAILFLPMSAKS
# Sequence of Focal adhesion kinase 1 (Homo sapiens) (Q05397 whole entry, looked up): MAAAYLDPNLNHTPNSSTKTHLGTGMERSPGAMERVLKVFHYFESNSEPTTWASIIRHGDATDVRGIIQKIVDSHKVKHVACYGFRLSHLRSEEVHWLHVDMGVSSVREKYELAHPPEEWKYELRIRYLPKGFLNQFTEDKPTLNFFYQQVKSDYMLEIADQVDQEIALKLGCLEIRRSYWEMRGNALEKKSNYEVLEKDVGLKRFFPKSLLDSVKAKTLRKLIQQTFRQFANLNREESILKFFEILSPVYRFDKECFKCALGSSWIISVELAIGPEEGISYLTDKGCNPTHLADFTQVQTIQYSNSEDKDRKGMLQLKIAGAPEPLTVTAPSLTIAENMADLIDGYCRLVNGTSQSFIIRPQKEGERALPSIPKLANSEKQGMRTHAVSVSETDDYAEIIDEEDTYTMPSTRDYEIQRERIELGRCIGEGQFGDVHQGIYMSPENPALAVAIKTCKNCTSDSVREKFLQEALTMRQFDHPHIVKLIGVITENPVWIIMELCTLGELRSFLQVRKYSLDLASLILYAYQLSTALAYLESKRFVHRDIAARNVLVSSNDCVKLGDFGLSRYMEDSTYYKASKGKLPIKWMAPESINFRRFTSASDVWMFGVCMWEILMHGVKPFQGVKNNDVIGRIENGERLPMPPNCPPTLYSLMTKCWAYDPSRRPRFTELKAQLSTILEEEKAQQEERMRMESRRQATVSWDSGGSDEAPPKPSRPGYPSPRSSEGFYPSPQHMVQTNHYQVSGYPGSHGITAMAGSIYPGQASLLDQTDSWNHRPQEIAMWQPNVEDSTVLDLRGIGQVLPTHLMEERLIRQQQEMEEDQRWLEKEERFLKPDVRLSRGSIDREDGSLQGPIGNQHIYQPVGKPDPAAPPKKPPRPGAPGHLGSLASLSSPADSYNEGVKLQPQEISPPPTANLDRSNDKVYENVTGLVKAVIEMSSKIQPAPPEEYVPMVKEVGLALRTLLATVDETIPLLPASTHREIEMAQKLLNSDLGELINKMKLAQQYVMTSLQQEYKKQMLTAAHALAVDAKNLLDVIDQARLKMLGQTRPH
SMILES,composite z-score [1],composite z-score [2],composite z-score [3],composite z-score [4],composite z-score [5],composite z-score [6],z-score [7],composite z-score (Lefty1),composite z-score [8],z-score [9]
CO[C@H]1COC(=O)[C@H](C)NC(=O)CC=C[C@@H](C)[C@H](OC)COC(=O)[C@@H](OCc2ccccc2)C=C[C@@H]1C,-0.435,-0.611,-0.329,0.029,1.21,0.618,0.805,0.529,-1.25,-0.231 (inactive)
CCc1cc2c(nc1CC)CCN(CCC(C)=NOC[C@H]1O[C@H](c3ccccc3)C=C[C@@H]1Oc1ccc(OC)cc1)C2,0.287,-0.121,-0.0388,0.0851,0.209,-0.155,1.51,0.568,-0.0263,0.698 (inactive)
O=c1n(Cc2cc3c(cc2Cl)OCO3)c(=O)n2n1CC[C@@H]1C(=NOCc3ccccc3)[C@H]3O[C@H]3[C@@H](O)[C@@H]12,0.559,0.459,-0.0758,0.623,0.444,0.784,0.679,0.716,0.125,-1.8 (inactive)
CC(C)=CCCC(C)=CCON=C1C[C@@H](O)[C@@H](O)[C@@H]2[C@@H]3C(=O)N(Cc4ccccc4)C(=O)[C@@H]3CC[C@H]12,0.267,1.2,0.171,0.476,0.669,0.736,-0.566,0.751,0.283,0.71 (inactive)
CCOC(=O)[C@H](Cc1ccccc1)NC(=O)OC1CC(CCC2CC(CC)=NO2)OC2(CCCC(COC(=O)NCCC(C)C)O2)C1 (stereo not given in full),0.272,0.55,0.271,0.305,0.0871,0.342,-0.0991,-0.033,0.668,0.772 (inactive)
O=C1C[C@@H](O)[C@@H](O)[C@@H]2[C@@H]3C(=O)N(Cc4ccc5c(c4)OCO5)C(=O)[C@@H]3CC[C@H]12,0.324,0.923,0.381,0.735,0.243,0.19,0.733,0.428,-0.203,-0.56 (inactive)
C#CCCCON=C1[C@H]2CCn3c(=O)n(-c4ccccc4)c(=O)n3[C@H]2[C@H](O)[C@@H]2O[C@H]12,0.303,0.875,0.093,0.436,0.295,0.27,0.94,0.66,0.107,-1.32 (inactive)
COC(=O)CC=C[C@@H](C)[C@@H](C=NO[C@H](C)c1cn([C@H](CO)Cc2ccccc2)nn1)OC,3.43,0.544,-0.144,0.236,0.517,0.827,-0.826,0.71,0.268,-0.165 (inactive)
